Data from PubChem BioAssay (NCI).
This is part of a sample that, as a whole, favours compounds with a hit. Of some 83,000 tested, about 20% had one in any assay.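 The test compound was applied at a single concentration to cells in 96-well plates for 48 hours, and percent growth was recorded.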 The source made the active and inactive calls. How the source made its calls: active means growth percent below 10; inactive means the rest.

Experiments:
Test in all cases: NCI-60 one-dose screen, 48 h (100 = growth as untreated, 0 = no growth, -100 = all killed)
Conditions in all cases: 10 µM unless noted
HCT-15 colon = tested on: HCT-15 colon
HT29 colon = tested on: HT29 colon
SNB-75 CNS = tested on: SNB-75 CNS
SNB-19 CNS = tested on: SNB-19 CNS
U251 CNS = tested on: U251 CNS
PC-3 prostate = tested on: PC-3 prostate
SK-MEL-5 melanoma = tested on: SK-MEL-5 melanoma
UACC-62 melanoma = tested on: UACC-62 melanoma
LOX IMVI melanoma = tested on: LOX IMVI melanoma
SK-MEL-28 melanoma = tested on: SK-MEL-28 melanoma
SK-MEL-2 melanoma = tested on: SK-MEL-2 melanoma
EKVX NSCLC = tested on: EKVX NSCLC
SN12C renal = tested on: SN12C renal
UO-31 renal = tested on: UO-31 renal
TK-10 renal = tested on: TK-10 renal
ACHN renal = tested on: ACHN renal
CAKI-1 renal = tested on: CAKI-1 renal
A498 renal = tested on: A498 renal
CCRF-CEM leukemia = tested on: CCRF-CEM leukemia
MOLT-4 leukemia = tested on: MOLT-4 leukemia

Measured: growth

COc1ccc(/C=C/C(=O)c2cc3c(N)c(C(=O)Nc4ccc(OC)cc4)sc3nc2C)cc1
inactive: HCT-15 colon 20.6% | SNB-19 CNS 16.3% | U251 CNS 20.2% | PC-3 prostate 32.3% | UACC-62 melanoma 21.8% | LOX IMVI melanoma 31.6% | SK-MEL-28 melanoma 55.7% | SK-MEL-2 melanoma 15.4% | EKVX NSCLC 45.2% | SN12C renal 31.6% | UO-31 renal 41% | TK-10 renal 40.8% | ACHN renal 42.6% | CAKI-1 renal 24.8% | A498 renal 18.6% | CCRF-CEM leukemia 19.9% | MOLT-4 leukemia 33.3%
active: HT29 colon -18% | SNB-75 CNS 2.43% | SK-MEL-5 melanoma 9.81%

CC[C@H](CC[C@@H](C)[C@H]1CC[C@H]2[C@@H]3CC[C@@H]4CC(=O)/C(=C\c5ccncc5)C[C@]4(C)[C@H]3CC[C@]12C)C(C)C
inactive: HCT-15 colon 102% | HT29 colon 103% | SNB-75 CNS 99.4% | SNB-19 CNS 99.2% | U251 CNS 96.3% | PC-3 prostate 92.6% | SK-MEL-5 melanoma 100% | UACC-62 melanoma 94.5% | LOX IMVI melanoma 95.7% | SK-MEL-28 melanoma 107% | SK-MEL-2 melanoma 105% | EKVX NSCLC 99.6% | SN12C renal 102% | UO-31 renal 90.4% | TK-10 renal 107% | ACHN renal 111% | CAKI-1 renal 93.8% | A498 renal 83% | CCRF-CEM leukemia 107% | MOLT-4 leukemia 104%

C=CCCC(=O)N1C=CC(=O)[C@H](O)[C@@H]1/C=C/c1ccccc1
inactive: HCT-15 colon 36.5% [100 µM] | HT29 colon 39.4% [100 µM] | SNB-75 CNS 85% [100 µM] | SNB-19 CNS 44.5% [100 µM] | U251 CNS 33% [100 µM] | PC-3 prostate 51.2% [100 µM] | UACC-62 melanoma 27.8% [100 µM] | LOX IMVI melanoma 27.9% [100 µM] | SK-MEL-28 melanoma 53.7% [100 µM] | SK-MEL-2 melanoma 77.7% [100 µM] | EKVX NSCLC 37.4% [100 µM] | SN12C renal 42% [100 µM] | UO-31 renal 29% [100 µM] | TK-10 renal 54.9% [100 µM] | ACHN renal 28.1% [100 µM] | CAKI-1 renal 15.7% [100 µM] | A498 renal 83.4% [100 µM] | CCRF-CEM leukemia 27.7% [100 µM] | MOLT-4 leukemia 36.5% [100 µM]
active: SK-MEL-5 melanoma 0.433% [100 µM]

Clc1ccc(-c2nc(-c3c[nH]c4ncccc34)cs2)cc1
active: SNB-75 CNS -11.3% [100 µM]
inactive: HCT-15 colon 98.7% [100 µM] | HT29 colon 80.2% [100 µM] | SNB-19 CNS 48.7% [100 µM] | U251 CNS 16.2% [100 µM] | PC-3 prostate 43.9% [100 µM] | SK-MEL-5 melanoma 84.1% [100 µM] | UACC-62 melanoma 71.2% [100 µM] | LOX IMVI melanoma 62.6% [100 µM] | SK-MEL-28 melanoma 94% [100 µM] | SK-MEL-2 melanoma 72% [100 µM] | EKVX NSCLC 34.7% [100 µM] | SN12C renal 62.4% [100 µM] | UO-31 renal 65.7% [100 µM] | TK-10 renal 39.7% [100 µM] | ACHN renal 66.9% [100 µM] | CAKI-1 renal 49.4% [100 µM] | A498 renal 47.2% [100 µM] | CCRF-CEM leukemia 109% [100 µM] | MOLT-4 leukemia 98.1% [100 µM]

COc1cccc2c(N=NC(=O)c3ccc(S(N)(=O)=O)cc3)c(O)[nH]c12
inactive: HCT-15 colon 98.8% | HT29 colon 106% | SNB-75 CNS 95.1% | SNB-19 CNS 97.1% | U251 CNS 101% | PC-3 prostate 99.1% | SK-MEL-5 melanoma 99.4% | UACC-62 melanoma 99.8% | LOX IMVI melanoma 99.5% | SK-MEL-28 melanoma 112% | SK-MEL-2 melanoma 112% | EKVX NSCLC 98.4% | SN12C renal 98.3% | UO-31 renal 76.7% | TK-10 renal 108% | ACHN renal 105% | CAKI-1 renal 93.6% | A498 renal 94.8% | CCRF-CEM leukemia 112% | MOLT-4 leukemia 109%

O=C(NCc1ccccc1O)c1cccc2ccccc12
inactive: HCT-15 colon 68.9% | HT29 colon 107% | SNB-75 CNS 66.5% | SNB-19 CNS 69.3% | U251 CNS 81.6% | PC-3 prostate 52.5% | SK-MEL-5 melanoma 60.1% | UACC-62 melanoma 37.9% | LOX IMVI melanoma 79.6% | SK-MEL-28 melanoma 71.5% | SK-MEL-2 melanoma 86.4% | EKVX NSCLC 82.1% | SN12C renal 64.9% | UO-31 renal 51.5% | TK-10 renal 98.5% | ACHN renal 72.4% | CAKI-1 renal 91.9% | A498 renal 56% | CCRF-CEM leukemia 101% | MOLT-4 leukemia 79%

Cn1cc(/C=C2/C(=O)Nc3ccccc32)c2ccccc21
inactive: HCT-15 colon 72.9% | HT29 colon 95.4% | SNB-75 CNS 99.3% | SNB-19 CNS 102% | U251 CNS 78.3% | PC-3 prostate 90.2% | SK-MEL-5 melanoma 79.2% | UACC-62 melanoma 107% | LOX IMVI melanoma 92.1% | SK-MEL-28 melanoma 101% | SK-MEL-2 melanoma 101% | EKVX NSCLC 78.2% | SN12C renal 85.7% | UO-31 renal 57.9% | TK-10 renal 119% | ACHN renal 83.3% | CAKI-1 renal 64.8% | A498 renal 118% | CCRF-CEM leukemia 90% | MOLT-4 leukemia 82.4%

CCN1CCN(CC(=O)Nc2nc3ccc(NCc4ccc(Br)cc4)cc3s2)CC1
active: HCT-15 colon -18.8% | HT29 colon 2.33% | UACC-62 melanoma -47.1% | LOX IMVI melanoma -76.4% | SK-MEL-28 melanoma -66.6%
inactive: SNB-75 CNS 89.4% | SNB-19 CNS 76.3% | U251 CNS 52.9% | PC-3 prostate 44.6% | SK-MEL-5 melanoma 47.6% | SK-MEL-2 melanoma 55.4% | EKVX NSCLC 68.2% | SN12C renal 63.8% | UO-31 renal 59.5% | TK-10 renal 87% | ACHN renal 74.6% | CAKI-1 renal 35.5% | A498 renal 88.8% | CCRF-CEM leukemia 34.2% | MOLT-4 leukemia 31.7%

O=C(Cn1nnc([N+](=O)[O-])n1)c1ccccc1
inactive: HCT-15 colon 80.5% | HT29 colon 66.4% | SNB-75 CNS 67.9% | SNB-19 CNS 116% | U251 CNS 106% | PC-3 prostate 79.8% | SK-MEL-5 melanoma 84.1% | UACC-62 melanoma 68.8% | LOX IMVI melanoma 59.6% | SK-MEL-28 melanoma 110% | SK-MEL-2 melanoma 73.3% | EKVX NSCLC 100% | SN12C renal 102% | UO-31 renal 85.1% | TK-10 renal 92% | ACHN renal 107% | CAKI-1 renal 77.7% | A498 renal 48.6% | CCRF-CEM leukemia 58.6% | MOLT-4 leukemia 95.3%

O=C(/C=C/C12c3ccccc3C(c3ccccc31)C1C(=O)NC(=O)C12)c1ccccn1 (stereo not given)
inactive: SNB-75 CNS 26.5% | PC-3 prostate 16.3% | EKVX NSCLC 19.6% | SN12C renal 17.2% | CAKI-1 renal 16.9%
active: HCT-15 colon -1.54% | HT29 colon 0.981% | SNB-19 CNS 1.14% | U251 CNS -28.9% | SK-MEL-5 melanoma 3.65% | UACC-62 melanoma -48.4% | LOX IMVI melanoma -60.5% | SK-MEL-28 melanoma -33.2% | SK-MEL-2 melanoma 7.36% | UO-31 renal 6.89% | TK-10 renal 7.71% | ACHN renal 1.3% | A498 renal -3.11% | CCRF-CEM leukemia -16.1% | MOLT-4 leukemia -2.05%

N=C(N)SCc1cccc2c(CSC(=N)N)cccc12
inactive: HCT-15 colon 108% | HT29 colon 108% | SNB-75 CNS 91.7% | SNB-19 CNS 93.5% | U251 CNS 89.2% | PC-3 prostate 97.4% | SK-MEL-5 melanoma 109% | UACC-62 melanoma 96.6% | LOX IMVI melanoma 97.7% | SK-MEL-28 melanoma 109% | SK-MEL-2 melanoma 106% | EKVX NSCLC 107% | SN12C renal 94% | UO-31 renal 84.9% | TK-10 renal 106% | ACHN renal 108% | CAKI-1 renal 94.4% | A498 renal 87.2% | CCRF-CEM leukemia 119% | MOLT-4 leukemia 119%

C=C(CO)[C@@H]1CC[C@]2(COC3CCCCO3)CC[C@]3(C)[C@H](CC[C@@H]4[C@@]5(C)C=C(C=O)C(=O)C(C)(C)[C@@H]5CC[C@]43C)[C@@H]12 (stereo not given in full)
active: HCT-15 colon -90.5% | HT29 colon -83.6% | SNB-75 CNS -51.6% | SNB-19 CNS -83.8% | U251 CNS -88.6% | PC-3 prostate -82.5% | SK-MEL-5 melanoma -95.1% | UACC-62 melanoma -76.7% | LOX IMVI melanoma -88.4% | SK-MEL-28 melanoma -71.3% | SK-MEL-2 melanoma -57.3% | EKVX NSCLC -82.8% | SN12C renal -67.3% | UO-31 renal -96.9% | TK-10 renal -96.2% | ACHN renal -100% | CAKI-1 renal -76% | A498 renal -97.7% | CCRF-CEM leukemia -62.9% | MOLT-4 leukemia -32.2%

c1ccc(CNc2ccc3nc(CCC4CCCCC4)[nH]c3c2)cc1
inactive: HCT-15 colon 26.8% | HT29 colon 13.8% | SNB-75 CNS 84.9% | SNB-19 CNS 80.4% | U251 CNS 63.6% | PC-3 prostate 62.5% | SK-MEL-5 melanoma 43.2% | UACC-62 melanoma 59.6% | LOX IMVI melanoma 79.4% | SK-MEL-28 melanoma 80% | SK-MEL-2 melanoma 82.8% | EKVX NSCLC 75.7% | SN12C renal 62.8% | UO-31 renal 37.5% | TK-10 renal 84.2% | ACHN renal 87% | CAKI-1 renal 66.7% | A498 renal 42.7% | CCRF-CEM leukemia 59.2% | MOLT-4 leukemia 51.2%
